From PubChem BioAssay
FLuc modulator: inhibits or activates purified firefly luciferase, miR-21 counter-screen | purified FLuc, Km substrates, luminescence inhibition | Potency, µM (series often up to 57.5 µM), inactives show at the highest dose activity change, negative = inhibition, actives largely listed as inhibitors | AID 588342 | P08659 | 6.9% of 360,000 active;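 also: plate controls were vehicle for no effect and reference inhibitor for full effect; nearly all actives have a fitted effect of over 55% in size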
Target sequence (P08659 whole entry, looked up): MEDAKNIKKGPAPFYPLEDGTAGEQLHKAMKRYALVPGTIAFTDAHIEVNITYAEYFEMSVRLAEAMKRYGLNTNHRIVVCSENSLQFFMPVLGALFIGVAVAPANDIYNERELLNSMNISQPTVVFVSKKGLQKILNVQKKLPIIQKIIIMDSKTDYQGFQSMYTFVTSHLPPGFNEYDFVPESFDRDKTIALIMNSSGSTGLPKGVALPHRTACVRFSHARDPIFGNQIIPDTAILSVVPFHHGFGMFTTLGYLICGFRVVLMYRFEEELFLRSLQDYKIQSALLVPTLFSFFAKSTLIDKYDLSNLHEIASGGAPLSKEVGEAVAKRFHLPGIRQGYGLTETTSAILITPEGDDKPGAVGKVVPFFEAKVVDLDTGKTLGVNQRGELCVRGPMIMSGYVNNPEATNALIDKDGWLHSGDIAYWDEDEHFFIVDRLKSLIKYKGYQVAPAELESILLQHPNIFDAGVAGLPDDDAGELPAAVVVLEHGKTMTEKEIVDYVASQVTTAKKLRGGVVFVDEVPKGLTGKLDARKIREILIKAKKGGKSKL
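Biochemical qHTS of compounds, final roughly 60 µM downward over six points, against 10 nM purified firefly luciferase using Km concentrations of substrates (10 uM D-luciferin, 10 uM ATP) in Tris acetate pH 7.5 buffer; luminescence output.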
SMN2 splice up: SMN2 splice variant enhancement. 2.8% of 210,000 active. AID 1458. Potency, µM (doses to about 46.1 µM), for inactives: at the top dose activity change, positive = activation, hits mostly activators. HEK293 SMN2-luciferase splicing reporter, luminescence, 30-36 h; also: % of control where 0% means no effect; nearly all actives have a fitted effect of over 55% in size
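HEK293 cells carry an SMN2 […]–luciferase reporter in which exon 7 inclusion puts luciferase in frame. Cells were plated 10-12 h before compound addition, then incubated 30-36 h at 37C. ONE-Glo luminescence was read; sodium butyrate at 4.5 mM final served as control.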
NPC1 promoter act: activates the NPC1 promoter | 2.4% of 320,000 active | Huh7 NPC1 promoter luciferase reporter, 24 h | AID 485313 | Potency, µM (top dose mostly 9.22 µM), without a hit: at the highest dose activation, most hits filed as activators; also: % of control where 0% means no effect; nearly all actives have a fitted effect of over 60% in size
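Readout is luciferase luminescence, reflecting NPC1 promoter activation in stably transfected Huh7 cells after 24 h compound exposure at 37 °C in reduced-serum medium with 10% FBS.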
ELG1 genotoxic: inducers of genotoxicity in HEK293T ELG1-luciferase cells | HEK293T ELG1-luciferase reporter, luminescence, 16 h | Potency, µM (series often up to 46 µM), inactives show top-dose activity change, positive = activation, hits mostly activators | 1.3% of 330,000 active; also: % of control where 0% means no effect; nearly all actives have a fitted effect of over 60% in size
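16 hr compound incubation (37 °C, 5% CO2) of HEK293T cells carrying luciferase-tagged ELG1; luciferase then measured by ONE-Glo luminescence after 30 min at RT.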
p53 reactivation: re-activators of mutant p53; H1299 p53-A138V BP100-luciferase reporter, luminescence, 24 h; Potency, µM (titrated, usually from 92.2 µM), without a hit: top-dose activity change, positive = activation, most hits filed as activators; 0.063% of 320,000 active; AID 504706; also: % of control where 0% means no effect; nearly all actives have a fitted effect of over 45% in size
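H1299 (p53-null), stable ts p53-A138V + BP100-Luc; 1000 cells/well, Opti-MEM/10% FBS; cpd 4 pt, 1:5; 24 h, 37 deg C, 5% CO2; detection reagent 10 min RT; luminescence.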
Rab9 prom act: Rab9 promoter activation; AID 485297; Potency, µM (highest dose often 9.22 µM), for the others: at the top dose activation, negative = inhibition, hits mostly activators; Huh7 Rab9 promoter-luciferase reporter, luminescence, 24 h; 2.8% of 320,000 active; also: % of control where 0% means no effect; nearly all actives have a fitted effect of over 60% in size
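Steps: seed 1500 Huh7 Rab9-luc cells per well, rest 2 h at 37 °C; add compound in DMSO; incubate 24 h; add luciferase reagent, 10 min ambient; read luminescence.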
* hit, by the source's call; ? = inconclusive; . = no result shown. The list is not random: actives were taken first. Their share in the collection is about 7.3%. Calls follow the shape of the dose curve; as a rule, active = well fitted curve in the direction sought with a large enough effect; inconclusive = small, poorly fitted or top-dose-only effect, or another doubt; inactive = no such curve, though single readings can be large; an effect the other way counts as inactive or inconclusive. Potency is read from the fitted curve at half-maximal effect.

SMILES	FLuc modulator	SMN2 splice up	NPC1 promoter act	ELG1 genotoxic	p53 reactivation	Rab9 prom act
COc1ccc(C(=O)N2CCCC(c3ccccc3)C2)cc1 (configuration not stated)	-2%	-9%	1%	1%	-6%	1%
Cc1ccc(-n2nc3ccc(NC(=O)/C=C/c4ccco4)cc3n2)cc1	?	14µM*	?	?	16%	?
Cc1cccc(-n2ncc3c(N4CCN(c5ccccc5)CC4)ncnc32)c1	-2%	.	.	.	.	.
O=C(Nc1ccccc1OC(F)F)c1cc2c(s1)CCC2	21µM*	25%	9%	9%	?	17%
CN(C)/N=C1\CCS(=O)(=O)c2sccc21	4%	-2%	-3%	0%	-9%	-4%
O=C(Nc1ccc(Br)cc1)Nc1ccccc1Cl	2.7µM*	.	2.2µM*	?	?	?
O=C(c1ccccc1)N1CCc2cc(CNS(=O)(=O)c3ccccc3Cl)ccc21	0%	.	.	.	.	.
COc1ccc(NC(=O)N2CC[C@@]3(CCCN(C(=O)c4ccncc4)C3)C2)cc1	.	-11%	.	.	.	.
Oc1oc(-c2ccco2)nc1C=Nc1cccc(Cl)c1	15µM*	-16%	0%	-4%	2%	-7%
Cc1ccc(-c2csc(Nc3ccccn3)n2)cc1	0.6µM*	.	0.71µM*	0.82µM*	.	1µM*
Cc1noc(NS(=O)(=O)c2ccc(N/C=C\C(=O)c3ccccc3)cc2)c1C	?	5%	1%	17%	2%	-2%
N#Cc1ccc(OCC(=O)N(C2CCCCC2)C2CCS(=O)(=O)C2)cc1 (configuration not stated)	1%	.	2%	3%	0%	-2%
C=CC(C1=CC(=O)C(OC)=C(OC)C1=O)c1ccccc1 (configuration not stated)	.	1%	.	.	.	.
CCS(=O)(=O)N1CCC(n2c(C(F)(F)F)nc3cccnc32)CC1	6%	.	.	.	.	.
Cc1cc(C)c2c(N)c(C(=O)NN)sc2n1	-15%	.	1%	8%	3%	-3%
Nc1ccc2nc3c(=O)n(CCc4ccccc4)c(=O)[nH]c3nc2c1	-14%	.	-1%	-3%	4%	17%
O=C(Nc1nnc(-c2ccc3c(c2)CCCC3)o1)c1c(F)cccc1F	15µM*	-5%	14%	19%	-2%	27%
NS(=O)(=O)c1ccc(NC(=O)Nc2ccc3c(c2)OCO3)cc1	15µM*	.	?	?	12%	?
COc1ccc(C2=NC(C)(C)N(CC(=O)Nc3ccc(F)c(F)c3)C2=O)cc1	-2%	-9%	.	.	.	.
O=C(COc1cccc2cccnc12)Nc1ccccc1	21µM*	?	?	11%	-1%	4µM*
COc1cc(OC)c(C(=O)O/N=C(\N)c2ccccn2)cc1OC	-4%	.	10%	4%	23%	14%
Cc1ccc(-n2ncc3c(NCc4ccccc4)ncnc32)cc1	-19%	.	3.5µM*	4.6µM*	?	?
O=C(CCS(=O)(=O)c1ccccc1)Nc1nc2cc3c(cc2s1)OCO3	13µM*	.	22%	10%	?	19%
Cc1nc2ccccn2c1C(=O)N/N=C/c1ccc([N+](=O)[O-])o1	-6%	-37%	-9%	-7%	?	-6%
Cn1c2ccccc2c2c(C(=O)N3CCN(c4cccc(Cl)c4)CC3)cn(C3CCCCC3)c(=O)c21	-2%	-3%	.	.	.	.
Nc1cc(C2CCCC2)nn1-c1ccccc1	15µM*	20µM*	2.2µM*	?	12%	?
CC(=O)n1cc(/C=N/NC(N)=S)c2ccccc21	0%	?	0%	18%	-1%	-1%
O=C(O)Cc1ccc(NC(=O)c2ccc(NC(=O)C3CC3)cc2)cc1	17µM*	.	-2%	0%	-10%	19%
CCCCC(=O)Nc1cccc(-c2cn3ccccc3n2)c1	12µM*	.	30%	6%	30%	22%
